# Measurements: PubChem BioAssay (NCATS)
# Records with an inconclusive call do not appear. Where a call stands in place of a potency, no number is given. A number with no mark means an inactive call. The source made the active and inactive calls. Calls come from the whole dose curve; as a rule, active = well fitted curve in the direction sought with a large enough effect; inconclusive = small, poorly fitted or top-dose-only effect, or another doubt; inactive = no such curve, though single readings can be large; an effect the other way counts as inactive or inconclusive.
# Key:
# [1] = biological target: Rap guanine nucleotide exchange factor 3 (Homo sapiens) (UniProt O95398); assay: Confirmatory qHTS for antagonist of cAMP-regulated guanine nucleotide exchange factor 3 (EPAC1) (AID 1645880); conditions: EPAC1 Rap1B-BODIPY-GDP exchange, fluorescence; activity, negative = inhibition: at 115 µM (top of the series); note: nearly all actives have a fitted effect of over 55% in size; note: potency is the fitted concentration of half-maximal effect
# Chain of Rap guanine nucleotide exchange factor 3 (Homo sapiens) (O95398 whole entry, looked up): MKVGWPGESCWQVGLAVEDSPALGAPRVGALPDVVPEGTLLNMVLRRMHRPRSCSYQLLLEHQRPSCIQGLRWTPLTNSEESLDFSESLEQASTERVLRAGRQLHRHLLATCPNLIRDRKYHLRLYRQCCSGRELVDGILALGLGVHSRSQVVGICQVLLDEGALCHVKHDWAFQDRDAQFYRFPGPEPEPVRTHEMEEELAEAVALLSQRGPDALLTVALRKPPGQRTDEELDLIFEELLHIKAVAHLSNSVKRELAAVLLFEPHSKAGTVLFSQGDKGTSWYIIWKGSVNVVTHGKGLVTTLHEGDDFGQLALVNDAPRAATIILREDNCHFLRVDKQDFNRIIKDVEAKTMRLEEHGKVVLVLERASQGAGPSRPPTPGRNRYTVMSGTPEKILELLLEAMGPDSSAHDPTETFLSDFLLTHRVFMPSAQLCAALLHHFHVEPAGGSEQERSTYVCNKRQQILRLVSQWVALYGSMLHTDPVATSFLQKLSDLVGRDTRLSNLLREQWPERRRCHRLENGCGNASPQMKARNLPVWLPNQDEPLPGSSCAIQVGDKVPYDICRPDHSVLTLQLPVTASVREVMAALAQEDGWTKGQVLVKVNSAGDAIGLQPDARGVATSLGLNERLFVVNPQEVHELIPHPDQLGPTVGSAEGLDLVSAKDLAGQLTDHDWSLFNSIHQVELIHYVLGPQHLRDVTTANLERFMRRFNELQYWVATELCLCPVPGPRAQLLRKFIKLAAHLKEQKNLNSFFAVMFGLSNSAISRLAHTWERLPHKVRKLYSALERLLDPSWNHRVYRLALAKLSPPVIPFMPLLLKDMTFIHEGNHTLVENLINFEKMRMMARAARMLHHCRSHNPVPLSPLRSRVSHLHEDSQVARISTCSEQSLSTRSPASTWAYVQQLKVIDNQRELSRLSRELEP
# Method in brief: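 Released BODIPY-GDP fluoresces less than Rap1-bound BODIPY-GDP; the signal is followed at 480/540 nm at 5-min intervals over 30 min, after 5 min at room temperature. Reactions contain 100 nM EPAC1, 250 nM RAP1B-BODIPY-GDP and 50 uM GDP; results are normalized to ATA and DMSO.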
# [2] = biological target: Rap guanine nucleotide exchange factor 3 (Homo sapiens) (UniProt O95398); assay: Confirmatory qHTS for agonist of cAMP-regulated guanine nucleotide exchange factor 3 (EPAC1) (AID 1645881); note: nearly all actives have a fitted effect of over 75% in size; note: potency is the fitted concentration of half-maximal effect;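 for activation: EPAC1 catalysed release of BODIPY-GDP from Rap1B seen as fluorescence loss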
# [3] = biological target: Rap guanine nucleotide exchange factor 4 (Homo sapiens) (UniProt Q8WZA2); assay: Confirmatory qHTS for agonist of cAMP-regulated guanine nucleotide exchange factor 4 (EPAC2) (AID 1645884);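 note: nucleotide exchange releases bodipy-GDP from Rap1 and this lowers its fluorescence; nearly all actives have a fitted effect of over 65% in size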; note: potency is the fitted concentration of half-maximal effect
# Chain of Rap guanine nucleotide exchange factor 4 (Homo sapiens) (Q8WZA2 whole entry, looked up): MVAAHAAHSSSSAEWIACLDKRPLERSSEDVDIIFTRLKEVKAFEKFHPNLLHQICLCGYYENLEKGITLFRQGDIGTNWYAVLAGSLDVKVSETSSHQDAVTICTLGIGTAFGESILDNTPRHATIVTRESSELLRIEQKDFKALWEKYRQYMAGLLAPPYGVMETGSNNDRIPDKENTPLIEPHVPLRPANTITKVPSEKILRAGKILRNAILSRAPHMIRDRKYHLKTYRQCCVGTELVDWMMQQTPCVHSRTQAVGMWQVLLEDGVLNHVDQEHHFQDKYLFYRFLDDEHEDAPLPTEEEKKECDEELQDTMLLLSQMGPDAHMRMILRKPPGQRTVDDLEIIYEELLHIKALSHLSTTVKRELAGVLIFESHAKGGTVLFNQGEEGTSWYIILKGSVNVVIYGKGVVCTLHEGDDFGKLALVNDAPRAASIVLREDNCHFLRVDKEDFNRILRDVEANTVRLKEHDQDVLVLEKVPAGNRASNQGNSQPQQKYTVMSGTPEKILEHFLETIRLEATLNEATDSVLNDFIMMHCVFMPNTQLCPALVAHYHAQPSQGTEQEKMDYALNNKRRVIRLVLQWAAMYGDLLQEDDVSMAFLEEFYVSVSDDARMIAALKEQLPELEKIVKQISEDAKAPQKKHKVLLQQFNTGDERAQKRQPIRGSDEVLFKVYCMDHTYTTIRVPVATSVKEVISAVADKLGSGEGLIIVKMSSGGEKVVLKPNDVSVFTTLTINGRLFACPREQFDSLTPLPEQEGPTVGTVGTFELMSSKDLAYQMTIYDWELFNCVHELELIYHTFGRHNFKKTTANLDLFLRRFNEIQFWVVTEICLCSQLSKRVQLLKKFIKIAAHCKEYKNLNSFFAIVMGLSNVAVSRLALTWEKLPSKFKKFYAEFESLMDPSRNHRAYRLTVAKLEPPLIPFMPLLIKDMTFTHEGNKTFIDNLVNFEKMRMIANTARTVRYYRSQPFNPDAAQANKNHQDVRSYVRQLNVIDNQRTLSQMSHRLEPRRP
# [4] = biological target: Rap guanine nucleotide exchange factor 3 (Homo sapiens) (UniProt O95398); assay: Counterscreen qHTS for antagonist of cAMP-regulated guanine nucleotide exchange factor 3 (EPAC1) (AID 1645888)
# Method in brief: (§1)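 Measured: fluorescence of BODIPY-GDP bound to Rap1B, which falls as exchange proceeds. Conditions include 50 uM competing GDP, 5 and 30 min reads, and a later cAMP challenge for antagonist detection.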
# [5] = biological target: Rap guanine nucleotide exchange factor 3 (Homo sapiens) (UniProt O95398); assay: Counterscreen qHTS for agonist of cAMP-regulated guanine nucleotide exchange factor 3 (EPAC1) (AID 1645889); note: nearly all actives have a fitted effect of over 40% in size
# Method in brief: as §1
Structure (SMILES),Potency [1],Potency [2],activation [3],"activity change, negative = inhibition [4]",Potency [3],Potency [4],activation [5],Potency [5]
CCOC(=O)C(C)Sc1ncnc2c1nnn2-c1ccc(F)cc1 (stereo not given),inactive,inactive,"3.03% [at 17.1 µM, percent relative to cAMP agonist control]",-4.79% [at 30.8 µM],,,,
O=C(CSc1nc2nn(-c3ccccc3)c(=O)c-2c2n1CCCCC2)c1ccc(O)c(O)c1,2.39 µM (active),inactive,,,inactive,inactive,,
CCN(CC1COc2ccccc2O1)C(=O)CN1C(=O)NC(C)(c2ccc(C)cc2)C1=O (stereo not given),inactive,inactive,,,inactive,inactive,,
COc1ccccc1N(CC(=O)Nc1ccc(Br)cc1F)S(=O)(=O)c1cccs1,inactive,inactive,,,inactive,inactive,,
COc1cc(CN2C(=O)C(C)ON=C2c2cccs2)cc(OC)c1 (stereo not given),inactive,inactive,,,inactive,inactive,,
CCSc1oc(-c2cccs2)nc1S(=O)(=O)c1ccccc1,inactive,inactive,,,inactive,inactive,,
C=C(C)Cn1c(C)cc(C)c(S(=O)(=O)c2ccc(C)cc2)c1=O,inactive,inactive,,,inactive,inactive,,
COC(=O)C1=CN(Cc2cccs2)C=C(C(=O)OC)C1c1cccc(O)c1,inactive,inactive,,,inactive,inactive,,
CC(C)=CCc1c(O)cc2oc3c(CC=C(C)C)c(O)c(O)c(CC=C(C)C)c3c(=O)c2c1O,75.7 µM (active),inactive,,,inactive,inactive,,
Cn1c2c(c3ccccc31)CCN1CCC[C@]21c1ccccc1,inactive,inactive,,,inactive,inactive,,
COc1cc(/C=C2\C(=N)N3N=C(S(C)(=O)=O)SC3=NC2=O)cc(OC)c1OCCOc1ccccc1C,67.5 µM (active),inactive,,,inactive,inactive,,
Cc1ccc2oc(=O)c(/C=C(\O)c3ccco3)nc2c1,inactive,89.1 µM (active),,,100 µM (active),inactive,,
CCN(CC)c1ccc2cc(-c3nnc(-c4cccc(Cl)c4)o3)c(=O)oc2c1,inactive,44.7 µM (active),,,35.5 µM (active),inactive,,
COc1ccccc1Nc1nc2ccc(C)cc2cc1C#N,inactive,inactive,,,inactive,inactive,,
O=C(c1ccco1)N1CCn2cccc2C1c1ccccc1 (stereo not given),inactive,inactive,,,inactive,inactive,,
Cc1ccc(Sc2ncccc2C(=O)N(C)Cc2cccs2)c(C)c1,inactive,inactive,,,inactive,inactive,,
COc1ccc(C(C(=O)NC(C)(C)C)n2c(=O)c(-c3cc4ccccc4[nH]3)nc3ccccc32)cc1 (stereo not given),inactive,inactive,,,inactive,inactive,,
CC(C)NC(=O)c1sc(=S)n2c1[nH]c(=O)c1ccc(C(=O)NCCc3ccc(Cl)cc3)cc12,50.1 µM (active),inactive,"4.17% [at 17.1 µM, percent relative to cAMP agonist control]",-15.1% [at 30.8 µM],,,,
COc1ccc(OC)c(C(=O)c2ccc(Cl)cc2)c1,inactive,inactive,"8.77% [at 17.1 µM, percent relative to cAMP agonist control]",5.43% [at 30.8 µM],,,,
Cc1ccc(CNc2cc(C)nc3nc(-c4cccc(C)c4)nn23)cc1,inactive,inactive,,,inactive,inactive,,
O=C(Cc1ccc(F)cc1)Nc1ccccc1Sc1ccccc1,inactive,inactive,,,inactive,inactive,,
CCCCn1nnnc1C(c1ccccc1)N1CCN(c2ccc(F)cc2)CC1 (stereo not given),inactive,inactive,,,inactive,inactive,,
COC(=O)/C(=C/Nc1ccc(O)cc1)[N+](=O)[O-],inactive,inactive,,,inactive,inactive,,
Nc1nc(C(c2ccccc2)c2ccccc2)cs1,inactive,inactive,,,inactive,inactive,,
C[C@@H]1CC=C[C@H]2[C@H]1C(=O)N(Cc1ccccc1)[C@H]2c1ccc(-c2ccoc2)cc1F,inactive,inactive,,,inactive,inactive,,
Cc1cccc(C)c1-n1nnnc1C(c1ccnc2ccccc12)N(CCC#N)Cc1ccccc1 (stereo not given),inactive,inactive,,,inactive,inactive,,
CCCc1nc2c3ccccc3ccn2c1CC(C)(C)C,inactive,inactive,,,inactive,inactive,,

Structure (SMILES),Potency [1],Potency [2],activation [3],"activity change, negative = inhibition [4]",Potency [3],Potency [4],activation [5],Potency [5]
O=C(O)CSc1cc(NS(=O)(=O)c2ccc(Cl)cc2)c2ccccc2c1O,75.7 µM (active),inactive,,,inactive,inactive,,
COc1ccc(-c2csc(NC(=O)c3ccccc3NS(=O)(=O)c3ccc(F)c(F)c3)n2)cc1,22.4 µM (active),inactive,"-1.62% [at 17.1 µM, percent relative to cAMP agonist control]",-3.56% [at 30.8 µM],,,,
COC(=O)c1c(-c2ccc(OC)cc2)sc2ccc(OC)cc12,inactive,inactive,,,inactive,inactive,,
Cc1ccc(CC#N)c(-c2c(CC#N)ccc(C)c2C)c1C,inactive,inactive,,,inactive,inactive,,
O=C(Nc1cccc(Cl)c1N1CCOCC1)c1cccs1,inactive,inactive,,,inactive,inactive,,
Cc1nn(-c2ccccc2)c(Cl)c1/C=N/Nc1ccc(S(=O)(=O)Nc2ccccc2C(=O)O)cc1[N+](=O)[O-],42.6 µM (active),inactive,,,inactive,inactive,,
CN(C)CCNC(=O)c1ccc(-c2cn3c(-c4ccc(Oc5ccccc5)cc4)cnc3cn2)cc1,inactive,inactive,,,inactive,inactive,,
CCC(=O)N1CCc2cc(OC)c(OC)cc2C1COc1ccc(F)cc1 (stereo not given),inactive,inactive,"5.75% [at 17.1 µM, percent relative to cAMP agonist control]",-5.57% [at 30.8 µM],,,,
Cc1nc2cc(-c3ccsc3-n3c(C)ccc3C)[nH]n2c(=O)c1Cl,37.9 µM (active),inactive,,,inactive,inactive,,
O=C(Cc1ccccc1Cl)Nc1ccc(S(=O)(=O)N2CCOCC2)cc1,inactive,inactive,,,inactive,inactive,,
COc1cccc(N(C(=O)c2ccco2)C(C(=O)NC2CCCC2)c2cccnc2)c1 (stereo not given),inactive,inactive,,,inactive,inactive,,
O=C1ON=C(c2ccccc2)/C1=C/c1ccc(-c2ccccc2[N+](=O)[O-])o1,37.9 µM (active),inactive,,,inactive,inactive,,
CC(=O)c1ccc(NC(=O)c2ccc3c(c2)C(=O)N(c2ccccn2)C3=O)cc1,8.49 µM (active),inactive,,,inactive,inactive,,
COc1ccc(-c2nc(C)ncc2-c2ccc(Cl)cc2)c(O)c1,inactive,inactive,,,inactive,inactive,,
CC(C)C(NC(=O)c1ccccc1)C(=O)OCn1nnc2ccccc2c1=O (stereo not given),inactive,inactive,,,inactive,inactive,,
COc1ccc2c(c1)C(CC(C)=O)N(c1ccc(-c3cccnc3)cc1)C(c1ccsc1)=C2 (stereo not given),inactive,inactive,,,inactive,inactive,,
CCCCCCc1cc2cc(-c3nnc(-c4ccc(C)cc4)o3)c(=O)oc2cc1O,inactive,inactive,,,inactive,inactive,,
Cc1cc(C)cc(NC(=O)CSc2nnc(-c3cc4occc4n3C)n2-c2ccccc2C)c1,inactive,inactive,,,inactive,inactive,,
CCN(CC)C(=O)Cn1c(SCCOc2ccc(Cl)cc2)nc2ccccc21,inactive,inactive,,,inactive,inactive,,
O=C(Nc1ccccc1Cc1ccccc1)c1ccccc1NS(=O)(=O)c1ccc(Cl)s1,22.4 µM (active),inactive,"8.53% [at 17.1 µM, percent relative to cAMP agonist control]",-15.4% [at 30.8 µM],,,8.31% [at 30.8 µM],
O=S(=O)(O)c1cc(O)c2cc(Nc3ccccc3)ccc2c1,37.9 µM (active),inactive,,,inactive,inactive,,inactive
Cc1ccc(-c2nnc(Nc3ccc4c(c3)OCO4)c3ccccc23)cc1S(N)(=O)=O,47.8 µM (active),inactive,,,inactive,inactive,,
O=C1CC2(CCCCC2)Oc2ccc(F)cc21,inactive,inactive,,,inactive,inactive,,
Cc1ccc(C(=O)NCCCNC(=O)c2ccc(Cl)cc2)cn1,inactive,inactive,,,inactive,inactive,,inactive
O=S(=O)(O)c1ccc2c(c1)C(C(Cl)(Cl)Cl)OC(C(Cl)(Cl)Cl)O2 (stereo not given),31.6 µM (active),inactive,"2.99% [at 17.1 µM, percent relative to cAMP agonist control]",-10.8% [at 30.8 µM],,,,
O=C(CS(=O)(=O)c1ccccc1)c1cc2ccccc2oc1=O,inactive,inactive,"8.75% [at 17.1 µM, percent relative to cAMP agonist control]",-20.4% [at 30.8 µM],,,,
